The values below come from PubChem BioAssay (NCI).

Each structure is given as a SMILES string. About 83,000 compounds went through this panel and 20% of them were active in at least one assay; those are over-represented in the sample as a whole.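 Method: cells in 96-well plates; compound added at one concentration; 48 h incubation; percent growth measured; values under 10 scored active.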 Values without a mark were called inactive. Active and inactive are the calls of the source.

Holding throughout (experiment): NCI-60 one-dose screen, 48 h (100 = growth as untreated, 0 = no growth, -100 = all killed)
Conditions in all cases: 10 µM unless noted

The subject of assay [1] is NCI-H23 lung.
The subject of assay [2] is NCI-H226 lung.
Assay [3] relates to NCI-H322M lung.
For assay [4], the system named is HOP-62 NSCLC.
Assay [5] concerns NCI-H460 lung.
The test system of assay [6] is HOP-92 NSCLC.
The subject of assay [7] is NCI-H522 lung.
The test system of assay [8] is A549/ATCC NSCLC.
Assay [9] concerns 786-0 renal.
In assay [10] the test system is COLO 205 colon.
The test system of assay [11] is DU-145 prostate.
In assay [12] the test system is K-562 leukemia.
Assay [13] concerns MALME-3M melanoma.
Assay [14] relates to MDA-MB-231 breast.
For assay [15], the system named is RXF 393 renal.
Assay [16] deals with SF-268 CNS.
Assay [17] relates to SF-295 CNS.
In assay [18] the test system is SF-539 CNS.
Assay [19] relates to UACC-257 melanoma.
Assay [20] concerns M14 melanoma.

As to `COc1cc(C2CC(c3cc(OC)c(OC)c(OC)c3)=Nc3c(N)nc(N)nc3N2)ccc1Oc1nc(NCCO)nc(N2CCOCC2)n1` (stereo not given), the growth was 95.8% in [1]; 84.2% in [2]; 86.2% in assay [3]; 90.4% in assay [4]; 106% in assay [5]; 103% in assay [6]. The growth in assay [7] is 87.2%; in [8], 99.2%; in assay [9], 97.6%; in assay [10], 110%; in assay [11] it was 114%; in [12], 91.1%. The growth in [13] was 98.5%; in assay [14] it was 102%; in assay [15], 105%; in assay [16] it was 93.8%; in assay [17], 101%; in assay [18], 97.5%. In addition, the growth in assay [19] is 105%; in assay [20], 102%.

As for `COc1ccc(C2=NN(C(C)=O)C(c3ccc(OCc4ccc(Cl)cc4)c(OC)c3)C2)cc1OC` (stereo not given), the growth in assay [1] was 58%; in assay [2], 49.9%; in assay [3] it was 81.9%; in assay [4], 76.2%; in assay [5], 41.3%; in assay [6], 37.1%. The growth in assay [7] was 28.5%; in assay [8], 29%; in assay [9], 57.9%; in assay [10], 41.3%; in assay [11], 51.3%; in [12], 31%. The growth in assay [13] was 48.1%; in assay [14], 69.6%; in assay [15], 52.9%; in [16] it was 47.1%; in assay [17], 37.8%; in [18], 63.8%. For the same compound, the growth is 40.2% in assay [19] and 54.2% in assay [20].

Take `COc1cc(C2CC(c3cc(OC)c(OC)c(OC)c3)=NN2c2ccccc2)ccc1OCc1ccc(C)cc1` (stereo not given): the growth is 101% in assay [1]; 80.2% in [2]; 102% in assay [3]; 99.6% in assay [4]; 99.3% in [5]; 111% in [6]. Further, the growth is 82.3% in assay [7]; 102% in assay [8]; 102% in assay [9]; 119% in assay [10]; 100% in assay [11]; 92.8% in [12]. In addition, the growth in assay [13] was 95.3%; in [14], 102%; in [15] it was 101%; in assay [16], 87.6%; in assay [17], 108%; in [18] it was 95.7%. Besides, the values for the growth in assay [19] and in assay [20] were 101% and 97.8%, respectively.

For the compound `Cc1ccc(C(SCCNCc2cc(N(C)C)ccn2)(c2ccccc2)c2ccccc2)cc1`, the growth was -35.8% (active) in [1]; -6.05% (active) in [2]; 23.1% in assay [3]; -1.31% (active) in assay [4]; -26.6% (active) in assay [5]; -25.4% (active) in [6]. Besides, the growth in assay [7] is -78.8% (active); in assay [8] it was -3.31% (active); in assay [9] it was -76.6% (active); in assay [10] it was -71.6% (active); in [11], -8% (active); in assay [12], -42.7% (active). The growth in assay [13] is -94.4% (active); in assay [14] it was -56.9% (active); in assay [15], -47.3% (active); in assay [16], -2.09% (active); in assay [17], -96.1% (active); in [18], -99.1% (active). Further, the growth in [19] was -65.4% (active); in [20], -84.3% (active).

As for `S=C(Nc1ccccc1)Nc1ccc(OCc2nc3ccccc3[nH]2)cc1`, the growth in assay [1] was 37%; in assay [2] it was 79.9%; in assay [3] it was 63.6%; in [4], 43.6%; in assay [5], 31.3%; in [6], 74.8%. The growth was 2.87% (active) in [7]; 31% in [8]; 31.8% in assay [9]; 32.9% in [10]; 43.8% in assay [11]; 15% in assay [12]. The growth was 51.6% in [13]; 37% in assay [14]; 75.1% in assay [15]; 24.1% in [16]; 24.2% in assay [17]; 30.7% in [18]. Also, the growth in [19] is 48.2%; in assay [20] it was 36.9%.

For the compound `CN1CCN(/C(=N\c2sc(-c3ccccc3)nc2-c2ccccc2)c2ccccc2)CC1`, the growth in assay [1] is 104%; in assay [2], 96.4%; in [3] it was 82.8%; in assay [4] it was 97.1%; in [5] it was 42.6%; in [6] it was 80.2%. For the same compound, the growth was 87.3% in [7]; 76.9% in [8]; 78.7% in assay [9]; 42% in [10]; 92.3% in assay [11]; 17.8% in [12]. The growth was 77.9% in assay [13]; 77.9% in assay [14]; 76.1% in assay [15]; 91.5% in [16]; 87.6% in assay [17]; 76% in [18]. For the same compound, the results for the growth in assay [19] and in assay [20] were 77.4% and 76.8%, respectively.

For the compound `COc1ccc2[nH]cc(-c3nnc(N)nc3-c3c[nH]c4ncc(Br)cc34)c2c1`, the growth in assay [1] was 92.2%; in assay [2] it was 73.1%; in [3] it was 81.3%; in [4], 75.8%; in assay [5], 80.1%; in assay [6], 106%. Besides, the growth was 84.2% in [7]; 98.2% in assay [8]; 74.8% in assay [9]; 132% in [10]; 92.6% in assay [11]; 74.1% in assay [12]. Moreover, the growth was 92.5% in [13]; 73.4% in assay [14]; 79.2% in [15]; 85.5% in assay [16]; 82% in [17]; 70.7% in assay [18]. Moreover, the growth in assay [19] was 127%; in [20], 97.6%.

With `Nc1nnc(-c2c[nH]c3ncc(Br)cc23)c(-c2c[nH]c3ccc(F)cc23)n1`, the growth in assay [1] is 33.3%; in assay [2], 50.2%; in assay [3], 50.5%; in assay [4] it was 46.6%; in assay [5], 25.7%; in [6] it was 72.9%. The growth in [7] is 50.5%; in assay [8] it was 40.7%; in assay [9], 39.2%; in assay [10], 16.2%; in assay [11], 44%; in assay [12], 23%. In addition, the growth was 13.7% in [13]; 51.6% in assay [14]; 40.9% in assay [15]; 49% in [16]; 35.1% in assay [17]; 34.8% in [18]. Besides, the results for the growth in [19] and in assay [20] were 44.9% and 23.4%, respectively.
